Tau fibril FP: inhibitors of human tau fibril formation; P10636; Potency, µM (doses to about 57.7 µM), inactives show top-dose activity, negative = inhibition, actives largely listed as inhibitors; AID 1468; K18 P301L tau heparin fibrillization, Alexa594 FP, 6 h; actives 0.39% (n = 280,000); active means well fitted curve in the direction sought with a large enough effect; inconclusive means small, poorly fitted or top-dose-only effect, or another doubt; inactive means no such curve, though single readings can be large; an effect the other way counts as inactive or inconclusive; further: nearly all actives have a fitted effect of over 55% in size
Target sequence (P10636 561-689 P618L limits assumed): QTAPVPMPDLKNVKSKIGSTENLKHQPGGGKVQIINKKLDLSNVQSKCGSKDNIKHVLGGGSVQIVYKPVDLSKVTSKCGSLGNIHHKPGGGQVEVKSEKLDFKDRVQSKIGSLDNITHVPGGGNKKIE
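Heparin (20 uM) drove fibril formation of recombinant tau K18 P301L, 15 uM unlabeled with 0.24 uM Alexa 594 label, for 6 hr at 37 C in 100 mM sodium acetate pH 7. Fluorescence polarization (555/632 nm) read 1 hr after 30 uM ThT.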
Tau fluor cs: counter-screen for tau fibril formation inhibitors; tau K18 P301L Alexa594 fluorescence, heparin fibrillization; Potency, µM (highest dose often 57.7 µM), without a hit: at the top dose activity change, negative = decrease; actives 0.93% (n = 280,000); active means well fitted curve in the direction sought with a large enough effect; inconclusive means small, poorly fitted or top-dose-only effect, or another doubt; inactive means no such curve, though single readings can be large; an effect the other way counts as inactive or inconclusive; further: nearly all actives have a fitted effect of over 55% in size
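Human K18 P301L tau (15 uM unlabeled plus 0.24 uM Alexa 594-labeled, final) in 100 mM sodium acetate pH 7 was mixed with compound and 20 uM heparin and incubated 6 hr at 37 C.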
HPGD block: inhibitors of human 15-hydroxyprostaglandin dehydrogenase (HPGD). P15428. purified HPGD, NADH fluorescence kinetic, PGE2 substrate. Potency, µM, inactives show at the top dose activity change, negative = inhibition, most hits filed as inhibitors. actives 4.3% (n = 150,000). AID 894
Target sequence (P15428 whole entry, looked up): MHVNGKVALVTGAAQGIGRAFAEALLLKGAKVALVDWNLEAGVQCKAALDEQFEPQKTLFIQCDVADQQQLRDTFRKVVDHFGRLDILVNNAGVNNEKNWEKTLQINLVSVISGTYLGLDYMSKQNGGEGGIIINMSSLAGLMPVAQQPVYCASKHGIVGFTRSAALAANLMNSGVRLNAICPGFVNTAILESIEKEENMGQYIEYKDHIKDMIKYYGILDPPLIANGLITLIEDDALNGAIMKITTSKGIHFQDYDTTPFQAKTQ
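20 nM HPGD preincubated 15 min at room temperature with compound in 50 mM Tris-HCl pH 8, 0.01% Tween 20. Started with 1 mM NAD+ and 30 uM prostaglandin E2; NADH fluorescence (360/450 nm) read 5 times over 30-s intervals, last minus first.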
Tau ThT inhib: tau fibrillization inhibition (ThT binding); recombinant tau K18 P301L (four-repeat tau fragment), heparin-induced fibrillization, ThT fluorescence; Potency, µM (top dose mostly 57.4 µM), without a hit: at the top dose activity, negative = inhibition, hits mostly inhibitors; actives 2.1% (n = 270,000); AID 1460; active means well fitted curve in the direction sought with a large enough effect; inconclusive means small, poorly fitted or top-dose-only effect, or another doubt; inactive means no such curve, though single readings can be large; an effect the other way counts as inactive or inconclusive; further: nearly all actives have a fitted effect of over 55% in size
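Recombinant human tau K18 fragment […] carrying P301L, 15 uM unlabeled plus 0.24 uM Alexa 594-labeled, was fibrillized with 20 uM heparin in 100 mM sodium acetate pH 7 for 6 hr at 37 C; 30 uM ThT fluorescence read after 1 hr.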
ALDH1A1 block: inhibitors of human aldehyde dehydrogenase 1A1; P00352; Purified ALDH1A1, NADH fluorescence, propionaldehyde substrate; Potency, µM (titrated, usually from 75.3 µM), for the others: at the highest dose activity, negative = inhibition, most hits filed as inhibitors; actives 7.3% (n = 220,000); AID 1030;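 further: plate controls were no enzyme wells and a reference inhibitor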
JMJD2E inh: blocks human JMJD2E demethylase activity. JMJD2E catalytic domain, FDH-coupled NADH fluorescence (FDH is formaldehyde dehydrogenase). Potency, µM (series often up to 57.1 µM), for inactives: at the highest dose activity change, negative = inhibition, usual class: inhibitors. actives 1.6% (n = 230,000). AID 2147;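 further: 0% = wells with enzyme and -100% = buffer wells without enzyme; nearly all actives have a fitted effect of over 50% in size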
Target sequence (B2RXH2 1-337 limits assumed): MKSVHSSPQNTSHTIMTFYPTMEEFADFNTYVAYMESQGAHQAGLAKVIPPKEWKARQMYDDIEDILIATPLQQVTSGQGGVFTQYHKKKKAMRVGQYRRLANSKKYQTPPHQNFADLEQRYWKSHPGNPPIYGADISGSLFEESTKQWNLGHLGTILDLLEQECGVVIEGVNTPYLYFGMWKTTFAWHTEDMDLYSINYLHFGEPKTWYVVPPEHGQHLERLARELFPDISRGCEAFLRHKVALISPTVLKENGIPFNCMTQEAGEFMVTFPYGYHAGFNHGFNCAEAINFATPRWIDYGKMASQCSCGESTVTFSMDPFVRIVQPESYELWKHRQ
An asterisk follows results filed as active; ? = inconclusive; · = no result shown; [ ] = dose if it differs, or a comment. The list is not random: actives were taken first. Their share in the collection is about 9.9%. Unless noted, the call rests on the fitted dose curve; in most records, active means well fitted inhibition curve with a large enough effect (not every such curve was filed as active); inconclusive means small, poorly fitted or top-dose-only effect, or another doubt; inactive means no such curve, though single readings can be large or run the other way. Unless noted, on the % scale 0 is the no-effect control and ±100 the full control effect; potency means the concentration at half of the fitted maximal effect.

SMILES	Tau fibril FP	Tau fluor cs	HPGD block	Tau ThT inhib	ALDH1A1 block	JMJD2E inh
Cc1ccc(-c2nc(Nc3ccc(N4CCOCC4)cc3)c3ccccc3n2)cc1	?	3.98µM*[quencher]	·	15.8µM*	·	-5.2%
CC12CCC(C(=O)NC3CCCCC3)([C@H](Br)C1=O)C2(C)C (stereo partly specified)	-4.6%	-7.8%	·	-5.1%	·	9.9%
Cc1nn(-c2ccccc2)c(N2CCCC2)c1/C=N/Nc1ccc(S(N)(=O)=O)cc1[N+](=O)[O-]	-5.5%	14.1µM*[quencher]	-14.9%	5.01µM*	-10.9%	-5.3%
Cc1ccc(NC(=O)COC(=O)C(NS(=O)(=O)c2ccc(Cl)cc2)C(C)O)cc1C (stereo unspecified)	1.3%	7.3%	-7.0%	11.1%	1.26µM*	-8.7%
O=S(=O)(NCC(c1ccccc1)N1CCc2ccccc21)c1ccc(Cl)cc1 (stereo unspecified)	11.1%	?	·	-9.9%	·	·
CCOC(=O)c1c(-c2ccc(F)cc2)csc1NC(=O)C1CC=CCC1C(=O)O (stereo unspecified)	1.7%	-0.3%	·	-17.1%	?	?
COc1ccc(COC(=O)N/N=C2/C[C@@H](O)[C@@H](O)[C@@H]3[C@@H]4C(=O)N(C5CCCCC5)C(=O)[C@H]4CC[C@@H]23)cc1	3.8%[11.6 µM]	-12.1%[11.6 µM]	·	-18.4%[11.5 µM]	-5.4%[13.5 µM]	·
CC(/C=C/c1ccco1)=N/NC(=O)Cc1cccs1	?	-15.8%	-20.7%	?	2.82µM*	-27.5%
CCc1cccc(NC(=O)CCc2nc3cccnc3n2-c2ccccc2)c1	-3.0%	-28.2%	·	-10.3%	·	·
Cn1c(CNC(=O)c2ccco2)nnc1SCC(=O)Nc1c(F)cc(F)cc1Br	-0.1%	11.5%	·	0.9%	?	-10.3%
CC(C)C[C@H](N)c1nnc(SCc2ccc(Cl)cc2Cl)o1	1.9%	-10.5%	·	-13.0%	·	·
CC(C)(C)c1nnc2cccc(Cl)n12	-3.5%	-1.3%	·	-5.1%	4.2%	-12.7%
C[C@H]1CC[C@H]2C(=O)N3[C@H](c4ccccc4Br)[C@@H](C)CC[C@H]3C(=O)N2[C@@H]1c1ccccc1Br	-10.0%	-10.2%	-7.0%	-15.5%	?	1.7%
CCCn1c(NCc2cccc(OC)c2O)nc2ccccc21	14.6%	-14.9%	3.6%	-11.6%	6.31µM*	-3.8%
Cc1cc(NC(=O)CSc2nc(C3CC3)nc3sc(C)c(C)c23)no1	-1.3%	-13.7%	-11.0%	-9.0%	?	4.5%
O=C(Oc1ccccc1)c1ccccc1OS(=O)(=O)c1ccccc1	-8.2%	?	-13.3%	-9.8%	-12.6%	4.5%
CN(C)c1nc(Cl)nc(N(C#N)CCOc2ccccc2)n1	-10.2%	-6.7%	·	-7.3%	14.1µM*	12.0%
COc1ccc(Oc2c(O)c3ccccc3n(C)c2=O)cc1	-9.8%	-4.5%	-20.7%	-11.9%	?	?
CCOC(=O)Cn1c(Br)nc2c1c(=O)[nH]c(=O)n2C	5.3%	-2.2%	-3.9%	1.7%	3.5%	-0.4%
O=C(c1ccc2c(c1)OCO2)C1CCCN(C(=O)Nc2ccc(F)cc2F)C1 (stereo unspecified)	0.3%	-8.0%	·	-5.9%	-3.5%	-10.1%
COc1ccc(/C=C(/NC(=O)c2ccccc2)C(=O)N/N=C/c2ccc3c(c2)OCO3)cc1OC	-1.1%	-21.4%	31.6µM*	?	-1.8%	?
COc1cccc(-c2cc(C(=O)N3CCCCC3C)no2)c1 (stereo unspecified)	-4.9%	-1.3%	15.8µM*	0.3%	-12.5%	-7.3%
C=CCN1C(=O)/C(=C2/C(=O)N(CC(=O)O)c3ccccc32)S/C1=N/c1nccs1	-19.4%	?	-25.5%	7.08µM*	-13.7%	-1.1%
CCOC(=O)/C(C#N)=N/Nc1c(C)n(C)n(-c2ccccc2)c1=O	-3.4%	0.5%	·	-7.8%	7.94µM*	?
COc1ccccc1NNC(=O)c1cccnc1Oc1ccccc1	-5.6%	-24.6%	·	?	14.1µM*	-0.5%
SMILES	Tau fibril FP	Tau fluor cs	HPGD block	Tau ThT inhib	ALDH1A1 block	JMJD2E inh
Cc1ccc(S(=O)(=O)NCCc2nnc3ccc(SCc4ccccc4C)nn23)cc1	-3.9%	-4.8%	·	-8.1%	·	·
Cc1cc2nnc(SCC(=O)Nc3cccc(S(=O)(=O)N4CCOCC4)c3)n2c2ccccc12	-7.5%	-7.6%	·	2.5%	?	-7.7%
Cc1ccc2oc(=O)c(-c3nc(-c4cccs4)no3)cc2c1	?	-15.3%	·	-14.5%	·	·
CCOC(=O)Cc1csc(NC(=O)c2ccc(S(=O)(=O)N3CCCC3)cc2)n1	4.1%	-0.3%	-12.6%	-2.3%	11.2µM*	-2.7%
CCCn1c(/N=C/c2ccc3c(c2)OCO3)nc2ccccc21	-1.4%	-5.4%	-24.1%	0.2%	14.1µM*	?
CC(C)(C)C(=O)NC(=S)Nc1ccccc1C(=O)Nc1ccccc1	-6.0%	-2.3%	-3.4%	1.9%	25.1µM*	-7.5%
Cc1nc(-c2ccc(C(=O)Nc3ccc(F)cc3)cc2)cs1	-8.3%	-5.8%	·	-12.5%	5.7%	-8.3%
COC(=O)c1cccc(NC(=S)NCCC2=CCCCC2)c1	?	?	?	-7.7%	28.2µM*	1.2%
Cc1ccc2nc(-c3ccc(NC(=S)NC(=O)C(C)C)cc3)sc2c1	-6.2%	-22.2%	?	?	?	?
COC(=O)c1cc([N+](=O)[O-])c(-n2ccnc2)c([N+](=O)[O-])c1	-3.6%	?	-6.1%	?	-6.1%	3.9%
O=C(CC1(O)C(=O)N(Cc2ccccc2)c2ccc(Br)cc21)c1ccccc1 (stereo unspecified)	-0.2%	?	·	-9.9%	·	·
C[C@@H](CN(C)C)CN1c2ccccc2CCc2ccccc21	·	·	-4.1%	·	8.3%[20.9 µM]	-11.0%[25.5 µM]
O=C(Nc1ccccc1F)Nc1ccccc1OC(F)F	-7.0%	-10.6%	·	-0.6%	-1.7%	12.2%
Cc1cccc(-c2noc(CCC(=O)NCc3ccco3)n2)c1	-1.3%	-6.6%	-21.3%	-10.8%	0.9%	-1.4%
N#Cc1ccccc1-c1ccc2ncnc(N3CCNCC3)c2c1	?	-14.1%	?	-5.4%	-11.3%	?
O=C(Cn1c(=O)n(Cc2nc(-c3ccccc3)no2)c(=O)c2cc3c(cc21)OCO3)Nc1ccccc1	28.2µM*	-26.8%	·	15.9%	·	·
O=C(COc1cccnc1[N+](=O)[O-])N1CCN(S(=O)(=O)c2ccc3ccccc3c2)CC1	6.4%	-22.3%	-21.9%	-7.9%	15.8µM*	?
Oc1[nH]c2c(Cl)cc(Cl)cc2c1N=NC(=S)NCC1CCCO1 (stereo unspecified)	?	?	-10.2%	?	0.447µM*	8.0%
Cc1ccc(C2(C)NC(=O)N(CC(=O)Nc3cccnc3Cl)C2=O)cc1 (stereo unspecified)	-6.4%	-13.6%	·	-7.0%	3.16µM*	?
O=C(CSC1=NC2(CCCCC2)N=C1c1ccccc1)Nc1ccc2c(c1)OCCO2	5.6%	-3.8%	-13.2%	-0.2%	37.1%	2.1%

Screening results deposited in PubChem by National Center for Advancing Translational Sciences (NCATS).
